Most compounds without a hit are left out; they make up all but 12% or so of the library.
PostGolgi yeast = growth inhibition of a yeast mutant, post-Golgi transport screen; post-Golgi transport phenotypic cell assay; 0.9% of 98,000 active; inhibition, % at 10 µM; AID 739;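 also: yeast cells grown in 1536-well plates; yeast grown about 18 h at 30C before absorbance read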
PostGolgi ctrl = yeast control strain growth, post-Golgi counter-screen. efflux-deficient yeast background strain, growth absorbance A615, 16 h. inhibition, % at 10 µM. 5% of 98,000 active. AID 738
Cav3 T inh = blocks human Cav3.2 T-type calcium channel. Cav3.2-expressing cells, Fluo-4 calcium fluorescence FDSS; hits give low values. B-score at 10 µM. 4% of 100,000 active;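 active = single-dose well whose peak fluorescence ratio is a statistical outlier from its plate by either plate-standardised score or position-corrected B-score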
D1 mod = D1 dopamine receptor (human) allosteric modulation | 5.9% of 58,000 active | HEK293 D1, CRE-luciferase, dopamine EC30 potentiation; actives deviate in either direction | B-score at 10 µM | AID 641;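 active = luminescence count or its row- and column-corrected plate score outside the 99.7% band of the plate's sample wells, on either side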
hDAT+cocaine = changed human dopamine transporter uptake under cocaine IC80 | 1.3% of 110,000 active | Q01959 | LLC-PK1 hDAT cells, [14C]-dopamine uptake with cocaine IC80; actives deviate in either direction | B-score at 10 µM | AID 449768;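 active = Z score or B-score, a plate-position-corrected score, falls beyond the plate's 99.7% confidence bounds, in either direction; inactive = both scores lie inside the 99.7% bounds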;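 also: scored against the spread of the other compound wells on the same plate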
PLAP act = activators of human placental alkaline phosphatase | purified PLAP enzyme, luminescent substrate read-out; hits give high values | activation fold at 20 µM | 1.2% of 96,000 active | AID 696; in the data active = activation fold above about 2
Target sequence (P05187 whole entry, looked up): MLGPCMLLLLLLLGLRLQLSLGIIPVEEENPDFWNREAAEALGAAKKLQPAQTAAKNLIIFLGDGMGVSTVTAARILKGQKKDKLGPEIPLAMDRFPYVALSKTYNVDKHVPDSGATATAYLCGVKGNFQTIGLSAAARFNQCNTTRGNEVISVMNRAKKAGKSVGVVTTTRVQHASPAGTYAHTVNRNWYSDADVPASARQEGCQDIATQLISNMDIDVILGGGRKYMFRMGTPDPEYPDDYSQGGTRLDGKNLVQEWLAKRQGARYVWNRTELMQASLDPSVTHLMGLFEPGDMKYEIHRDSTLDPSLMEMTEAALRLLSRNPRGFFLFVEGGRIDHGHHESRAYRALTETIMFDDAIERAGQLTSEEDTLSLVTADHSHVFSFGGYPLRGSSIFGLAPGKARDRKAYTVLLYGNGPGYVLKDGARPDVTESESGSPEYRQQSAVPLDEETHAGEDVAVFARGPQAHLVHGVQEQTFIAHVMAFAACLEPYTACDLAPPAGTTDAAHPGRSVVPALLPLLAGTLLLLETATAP
* marks the source's active call; other numbers are inactive results. Rule as the data show it, unless noted: active = inhibition above about 30%; inactive = the rest.

`COC(=O)c1ccc(Oc2nc(N3CCCCC3)nc(N3CCOCC3)n2)cc1` gave PostGolgi yeast -12.5, PostGolgi ctrl 8.4, Cav3 T inh -4.27*, D1 mod 0.204, hDAT+cocaine -0.167 and PLAP act 1.
`CCn1c(SCC(=O)Nc2oc(-c3ccccc3)c(-c3ccccc3)c2C#N)nnc1-c1ccco1` gave PostGolgi yeast 4.5, PostGolgi ctrl 8.4, Cav3 T inh -4.72*, D1 mod 1.37, hDAT+cocaine -0.856 and PLAP act 1.5.
COc1ccc(S(=O)(=O)N2CCN(CC(=O)Nc3cccc(F)c3)CC2)cc1 was read as PostGolgi yeast -4.5, PostGolgi ctrl 4.9, D1 mod -1.36 and PLAP act 1.3.
Screening CC(C)OC(=O)CSc1nnc(CNc2nc(-c3ccccc3)cs2)n1C returned PostGolgi yeast 3.9, PostGolgi ctrl 8.9, Cav3 T inh -0.57, D1 mod -0.283, hDAT+cocaine 0.0335 and PLAP act 1.4.
Screening CCOC(=O)N1CCC2(CC1)C(C#N)=C(N)Oc1n[nH]c(C)c12 returned PostGolgi yeast -0.9, PostGolgi ctrl 18.7, hDAT+cocaine -0.0104 and PLAP act 1.4.
CCOC(=O)c1c(C)nc(C)c(C(=O)OCC)c1-c1ccc(OC)cc1 was read as PostGolgi yeast 19.2, PostGolgi ctrl 16.3, Cav3 T inh -0.753, hDAT+cocaine 0.131 and PLAP act 1.1.
Screening CCOc1cc2[nH]c(=O)n(CCCCC(=O)NC3CCCCC3)c(=O)c2cc1OCC returned D1 mod 0.931.
For O=C(Nc1cc(C(F)(F)F)ccc1N1CCOCC1)C1Cc2ccccc2CN1C(=O)c1ccco1 (stereo not drawn) the results were PostGolgi yeast 1.1, PostGolgi ctrl 15.3, Cav3 T inh -8.81*, D1 mod -1.82, hDAT+cocaine -0.333 and PLAP act 1.7.
CCCCn1c(SCc2ccccn2)nc2c1c(=O)n(C)c(=O)n2C was read as Cav3 T inh 1.27 and hDAT+cocaine -0.115.
Screening NS(=O)(=O)c1ccc(NC(=O)CSc2nnc(-c3cnccn3)n2-c2ccccc2)cc1 returned PostGolgi yeast 20.7, PostGolgi ctrl 1.5, Cav3 T inh 0.104, D1 mod 0.202, hDAT+cocaine -0.102 and PLAP act 1.1.
`O=C(CSCc1cccc(Cl)c1)N/N=C/c1ccc(OCC(=O)N2CCCCC2)cc1` gave PostGolgi yeast -2.0, PostGolgi ctrl 41.6*, Cav3 T inh -2.26, hDAT+cocaine 1.53 and PLAP act 1.3.
Screening C=CCc1ccc(O)c(-c2ccc(O)c(CC=C)c2)c1 returned Cav3 T inh -5.42* and hDAT+cocaine 0.00639.
O=C(c1cc(-c2cccs2)nc2ccccc12)N1CCN(S(=O)(=O)c2cccc(F)c2)CC1 was read as PostGolgi yeast -2.6, PostGolgi ctrl 28.7, Cav3 T inh -0.181, hDAT+cocaine 1.18 and PLAP act 1.6.
`CC(C)CC(c1nnnn1CC1CCCO1)N1CCN(c2cccc(Cl)c2)CC1` (stereo not drawn) gave PostGolgi yeast 3.8, PostGolgi ctrl 33.7*, Cav3 T inh -1.23, D1 mod -0.358 and hDAT+cocaine 0.00557.
`Cc1ccc(CNC(=O)C2CCC(=O)N2C2CCCCC2)cc1` (stereo not drawn) gave PostGolgi yeast 1.2, PostGolgi ctrl 0.9, Cav3 T inh 0.0184, D1 mod -0.209, hDAT+cocaine -1.09 and PLAP act 1.
For Cc1ccc(N2CC(C(=O)Nc3ccncc3)CC2=O)cc1 (stereo not drawn) the results were PostGolgi yeast -0.8, PostGolgi ctrl 4.4, Cav3 T inh 0.118, D1 mod -0.385, hDAT+cocaine 0.118 and PLAP act 1.2.
`CN1C(=O)c2cccc(NC(=O)CCc3ccccc3)c2C1=O` gave PostGolgi yeast -2.7, PostGolgi ctrl -4.7, Cav3 T inh 0.0536, D1 mod -0.00865, hDAT+cocaine -0.931 and PLAP act 1.2.
For COc1ccc(OC)c(NC(=O)CCN2CCN(c3ccccc3F)CC2)c1 the results were PostGolgi yeast 2.9, PostGolgi ctrl -1.8, Cav3 T inh 1.02, D1 mod 0.432, hDAT+cocaine 0.11 and PLAP act 1.7.
`CC(C)OC(=O)CSc1nnc(CNc2ccc(Cl)cc2)n1Cc1ccccc1` gave Cav3 T inh -6.67* and hDAT+cocaine 0.604.
`COc1cc(NC(=O)c2c3c(nc4ccccc24)CCC3)cc(OC)c1` gave PostGolgi yeast 11.0, PostGolgi ctrl 1.9, Cav3 T inh -0.0195, hDAT+cocaine -0.908 and PLAP act 1.
Screening O=C(NC1CCCC1)c1sc(=S)n2c1[nH]c(=O)c1ccccc12 returned PostGolgi yeast 3.9, PostGolgi ctrl 51.2*, Cav3 T inh -2.86, D1 mod -2.14, hDAT+cocaine -1.16 and PLAP act 1.1.
For C=CCNC(=O)c1onc(CSc2ccccc2)c1C(=O)O the results were PostGolgi yeast -4.0, PostGolgi ctrl 17.0, Cav3 T inh 1.38, hDAT+cocaine -0.392 and PLAP act 0.9.
For COc1ccc(S(=O)(=O)C(C#N)c2nc3ccccc3nc2N2CCCC(C)C2)cc1 (stereo not drawn) the results were PostGolgi yeast -7.0, PostGolgi ctrl 10.4, Cav3 T inh -4.65*, D1 mod 0.367, hDAT+cocaine 0.263 and PLAP act 1.4.
Screening Brc1cccc(-c2nnc(SCc3ccon3)n2-c2ccccc2)c1 returned PostGolgi yeast 10.6, PostGolgi ctrl 25.0, Cav3 T inh -4.59*, D1 mod 3.12, hDAT+cocaine 1.59 and PLAP act 1.1.
`O=C(Cc1cccs1)Nc1ccc(S(=O)(=O)Nc2ncccn2)cc1` gave PostGolgi yeast 9.6, PostGolgi ctrl 2.4, Cav3 T inh 0.657, D1 mod 1.58, hDAT+cocaine -0.696 and PLAP act 1.2.
`CCc1ccc(S(=O)(=O)NCCc2csc(-c3ccccc3)n2)s1` gave PostGolgi yeast 15.9, PostGolgi ctrl 41.5*, Cav3 T inh -4.48*, D1 mod -0.382, hDAT+cocaine 0.0231 and PLAP act 1.1.
`O=C1C2C(C(=O)N1/N=C/c1cc(Br)cc([N+](=O)[O-])c1O)C1C=CC2C12CC2` (stereo not drawn) gave PostGolgi yeast -2.0, PostGolgi ctrl 21.1, Cav3 T inh -5.96*, hDAT+cocaine -0.175 and PLAP act 1.
`O=C(CSc1nnc(-c2ccccc2)n1Cc1ccco1)Nc1ccc2c(c1)OCCO2` gave PostGolgi yeast 10.1, PostGolgi ctrl -3.5, Cav3 T inh -1.04, D1 mod 0.335, hDAT+cocaine -0.123 and PLAP act 1.2.
O=C(Cn1c(=O)[nH]c2ccsc2c1=O)NC1CCCCC1 was read as PostGolgi yeast 0.5, PostGolgi ctrl -0.6, Cav3 T inh -0.128, hDAT+cocaine -2.71* and PLAP act 0.9.
Screening COC(=O)[C@@H]1C[C@@]2(O)[C@H](O)[C@H](O)[C@H](O)C[C@H]2N1Cc1ccc(-c2ccccc2)cc1 returned Cav3 T inh 0.00604 and hDAT+cocaine 0.574.

Assay outcomes (PubChem)
